According to PubChem BioAssay (NCATS):
Results filed as inconclusive are left out. Values without a mark were called inactive. Active and inactive are the calls of the source. The call rests on the fitted dose curve; in most records, active means well fitted cell-killing curve with a large enough effect; inconclusive means small, poorly fitted or top-dose-only effect, or effect the other way; inactive means no such curve, though single readings can be large or run the other way.

Test: Quantitative High-Throughput drug screen in 47 multiple myeloma cell lines against the NCATS MIPE library collection: PE2_PLB cell viability assay (AID 1919869); further: nearly all actives have a fitted effect of over 35% in size
Conditions: PE2_PLB myeloma cells viability, ATP luminescence, 48 h; series mostly up to 45.8 µM; viability (% of control): at the top concentration
Excerpt: PI: Beverly A. Mock Ph.D.
Laboratory of Cancer Biology and Genetics,
Center for Cancer Research, National Cancer Institute,
National Institute of Health, Bethesda, Maryland
Drug resistance and disease progression are common in multiple myeloma (MM) patients, underscoring the need for new therapeutic combinations. […] We hypothesized that effective combinations would reduce MYC expression and enhance p16 activity. […] These preclinical data identify potentially useful drug combinations for evaluation in drug-resistant MM and reveal potential mechanisms of combined drug sensitivity.
Described herein is the primary MIPE qHTS used to cherrypick compounds. Validated compounds were then further tested for potential synergistic activiy.
[1] Peat TJ, Gaikwad SM, Dubois W, Gyabaah-Kessie N, Zhang S, Gorjifard S, Phyo Z, Andres M, Hughitt VK, Simpson RM, Miller MA, Girvin AT, Taylor A, Williams D, D'Antonio N, Zhang Y, Rajagopalan A, Flietner E, Wilson K, Zhang X, Shinn P, Klumpp-Thomas C, McKnight C, Itkin Z, Chen L, Kazandijian D, Zhang J, Michalowski AM, Simmons JK, Keats J, Thomas CJ, Mock BA. Drug combinations identified by high-throughput screening promote cell cycle transition and upregulate Smad pathways in myeloma. Cancer Lett. 2023 Aug 1;568:216284. doi: 10.1016/j.canlet.2023.216284. Epub 2023 Jun 24. PMID: 37356470; PMCID: PMC10408729.
SEQUENCE No. (e.g., 1, 2, 3, etc.); […] (e.g., Cells, Incubation, Reagent, etc.); VALUE and DESCRIPTION.
1; Cells; 5 uL; white, solid bottom 1536-well Greiner assay plate.
2; Compounds; 23 nL; Kalypsis pin tool (Wako USA) equipped with a 1536-well pin head to transfer to the assay plates.
3; Incubation; 48 hours; 37C incubation.
4; Reagent;5uL; CellTiter Glo (Promega).
5; Detector; 425V; Luminescence; Viewlux PerkinElmer.
NOTES (numbers refer to Sequence numbers above)
1. The cell-based screening methods employed in this study were like those previously published. Briefly, the corresponding myeloma cell lines were screened in 1,536-well plates with 500 cells, 5-uL per well for inhibition of cell viability (assessed by measuring ATP levels with CellTiterGlo).
2. NCATS MIPE 4.0 library of approved and investigational drugs were added using the Kalypsis pin tool. Wells treated with DMSO only for 100% viability and media only for 0% viability were used as controls.
3. The assay plates were covered and incubated for 48 hours in a 37C, 5% CO2 incubator with controlled humidity.
4. After 48 hours, CellTilter-GloTM luminescent substrate mix (Promega) reagent was added to the assay plate and plates we incubated for 5 min at room temperature.
5. Signal was measured as median relative luminescence units on a ViewLux (PerkinElmer) multiplate reader.
[1] Heske CM, Davis MI, Baumgart JT, Wilson K, Gormally MV, Chen L, Zhang X, Ceribelli M, Duveau DY, Guha R, Ferrer M, Arnaldez FI, Ji J, Tran HL, Zhang Y, Mendoza A, Helman LJ, Thomas CJ. Matrix Screen Identifies Synergistic Combination of PARP Inhibitors and Nicotinamide Phosphoribosyltransferase (NAMPT) Inhibitors in Ewing Sarcoma. Clin Cancer Res. 2017 Dec 1;23(23):7301-7311. doi: 10.1158/1078-0432.CCR-17-1121. Epub 2017 Sep 12. PMID: 28899971; PMCID: PMC6636827.
Potency means the concentration at half of the fitted maximal effect.

Compound	Potency	viability (% of control) [%]
Cn1cc(C2=C(c3cn(C4CCN(Cc5ccccn5)CC4)c4ccccc34)C(=O)NC2=O)c2ccccc21	8.33 µM (active)	
C[C@@H]1O[C@@H](O[C@H]2C[C@@H](O)[C@]3(CO)[C@H]4[C@H](O)C[C@]5(C)[C@@H](C6=CC(=O)OC6)CC[C@]5(O)[C@@H]4CC[C@]3(O)C2)[C@H](O)[C@H](O)[C@H]1O	0.0332 µM (active)	
C[C@@H]1[C@@H](C(=O)C[C@H]2O[C@@H]3O[C@]4(C)CC[C@@H]5[C@H](C)CC[C@@H]([C@H]2C)[C@@]35OO4)O[C@@H]2O[C@]3(C)CC[C@H]4[C@H](C)CC[C@@H]1[C@@]24OO3	0.264 µM (active)	
C=C(C)[C@H]1Cc2c(ccc3c2O[C@@H]2COc4cc(OC)c(OC)cc4[C@@H]2C3=O)O1	0.372 µM (active)	
N[C@@H](Cc1ccc(N(CCCl)CCCl)cc1)C(=O)O	3.32 µM (active)	
COc1ccc(C(CN(C)C)C2(O)CCCCC2)cc1 (configuration not stated)		97.5
Cc1sc2c(c1C)C(c1ccc(Cl)cc1)=N[C@@H](CC(=O)OC(C)(C)C)c1nnc(C)n1-2	1.18 µM (active)	
Fc1ccc(C(OCCN2CCN(CCCc3ccccc3)CC2)c2ccc(F)cc2)cc1	13.2 µM (active)	
C[C@@H]1[C@@H](CC(C[C@H]2O[C@@H]3O[C@]4(C)CC[C@@H]5[C@H](C)CC[C@@H]([C@H]2C)[C@@]35OO4)C[S+](=O)([O-])c2ccc(COC(=O)N(C)C)cc2)O[C@@H]2O[C@]3(C)CC[C@H]4[C@H](C)CC[C@@H]1[C@@]24OO3 (some centres not stated)	0.264 µM (active)	
Cn1c(CCCC(=O)O)nc2cc(N(CCCl)CCCl)ccc21	8.33 µM (active)	
NCC1(CC(=O)O)CCCCC1		114
CNC(=O)c1ccc(N2C(=S)N(c3ccc(C#N)c(C(F)(F)F)c3)C(=O)C23CCC3)cc1F	9.35 µM (active)	
COC[C@H]1OC(=O)c2coc3c2[C@@]1(C)C1=C(C3=O)C2CCC(=O)[C@@]2(C)C[C@H]1OC(C)=O (some centres not stated)	1.66 µM (active)	
Cc1cccc(C)c1NC(=O)CN1CCCC1=O		92.6
CN1CCN(C(=O)O[C@H]2c3nccnc3C(=O)N2c2ccc(Cl)cn2)CC1		131
CN(C)[C@@H]1C(=O)C(C(N)=O)=C(O)[C@@]2(O)C(=O)C3=C(O)c4c(O)cccc4[C@@](C)(O)[C@H]3C[C@@H]12		102
Cc1cc(SCc2sc(-c3ccc(C(F)(F)F)c(F)c3)nc2C)ccc1OCC(=O)O	26.4 µM (active)	
CNC(=O)N1N=C(c2ccc(N)cc2)c2cc3c(cc2CC1C)OCO3 (configuration not stated)	7.43 µM (active)	
CC(C)CC(N(C)C)C1(c2ccc(Cl)cc2)CCC1 (configuration not stated)		100
CC(O)(CS(=O)(=O)c1ccc(F)cc1)C(=O)Nc1ccc(C#N)c(C(F)(F)F)c1 (configuration not stated)	0.418 µM (active)	
O=C1CC[C@@]2(O)[C@H]3Cc4ccc(O)c5c4[C@@]2(CCN3CC2CC2)[C@H]1O5		124
CN(C)CCc1ccc(O)cc1	9.35 µM (active)	
COc1ccc(C(=O)c2c(C)n(CCN3CCOCC3)c3ccccc23)cc1		106
CCCC(C)(COC(N)=O)COC(=O)NC(C)C (configuration not stated)		113
CC1=C2C[C@@H]3[C@@H](CC=C4C[C@@H](O)CC[C@@]43C)[C@@H]2CC[C@]12O[C@H]1C[C@H](C)CN[C@H]1[C@H]2C		129
CNCC(O)c1ccc(O)cc1 (configuration not stated)		83
C#CCN(C)[C@H](C)Cc1ccccc1		94.5
